# Inconclusive results are not listed. Entries that show only a call come without a potency. Calls of active or inactive are those of the source. Unless noted, calls follow the shape of the full dose curve.
# Columns and labels:
# [1] = qHTS for Inhibitors of the Functional Ribonucleoprotein Complex (vRNP) of Lassa (LASV) Arenavirus: LASV Primary Screen - GLuc reporter signal (AID 1347082; calls by dose curve; tested in HEK293 reporter line; also: nearly all actives have a fitted effect of over 60% in size); conditions: LASV minigenome vRNP, Gaussia luciferase reporter; series mostly up to 57.5 µM
# [2] = molecular target: Nucleoprotein (Lymphocytic choriomeningitis virus (strain Armstrong)) (UniProt P09992); assay: qHTS for Inhibitors of the Functional Ribonucleoprotein Complex (vRNP) of Lymphocytic Choriomeningitis Arenaviruses (LCMV): LCMV Primary Screen - GLuc reporter signal (AID 1347086); conditions: LCMV minigenome vRNP cell assay, Gaussia luciferase reporter; series mostly up to 57.5 µM; also: nearly all actives have a fitted effect of over 70% in size; also: potency is read from the fitted curve at half-maximal effect
# Nucleoprotein (Lymphocytic choriomeningitis virus (strain Armstrong)), sequence (P09992 whole entry, looked up): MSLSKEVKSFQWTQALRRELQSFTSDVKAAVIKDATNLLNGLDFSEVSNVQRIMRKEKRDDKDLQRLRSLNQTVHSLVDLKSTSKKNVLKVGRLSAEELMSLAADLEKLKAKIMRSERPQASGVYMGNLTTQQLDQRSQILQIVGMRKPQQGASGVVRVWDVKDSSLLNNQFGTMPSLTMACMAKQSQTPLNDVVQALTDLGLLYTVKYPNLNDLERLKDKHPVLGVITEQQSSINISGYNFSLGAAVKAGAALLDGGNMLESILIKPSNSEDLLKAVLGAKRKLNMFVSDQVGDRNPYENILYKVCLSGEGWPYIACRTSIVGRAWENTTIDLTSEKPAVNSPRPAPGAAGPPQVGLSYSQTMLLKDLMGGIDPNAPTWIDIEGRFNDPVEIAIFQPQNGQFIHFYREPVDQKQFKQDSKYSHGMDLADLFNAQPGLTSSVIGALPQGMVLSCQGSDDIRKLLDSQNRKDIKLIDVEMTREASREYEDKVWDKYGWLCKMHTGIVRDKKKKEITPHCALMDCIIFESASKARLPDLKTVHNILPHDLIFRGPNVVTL
# [3] = qHTS of pediatric cancer cell lines to identify multiple opportunities for drug repurposing: Primary screen for TC32 cells (AID 1347089; active = well fitted curve in the direction sought with a large enough effect; an effect the other way counts as inactive or inconclusive; also: potency is read from the fitted curve at half-maximal effect; nearly all actives have a fitted effect of over 60% in size); conditions: TC32 Ewing sarcoma viability, CellTiter-Glo luminescence, 48 h; series mostly up to 45.8 µM
# Outline: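 Luminescent ATP read-out (CellTiter-Glo) of metabolically active TC32 cells after 48 h exposure. Concentration-response curves came from 11-point (MIPE, 0.78 nM–46 µM) or 8-point (NPC, 0.59 nM–46 µM) primary titrations; follow-up used 11 points.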
# [4] = qHTS of pediatric cancer cell lines to identify multiple opportunities for drug repurposing: Primary screen for DAOY cells (AID 1347090; active = well fitted curve in the direction sought with a large enough effect; an effect the other way counts as inactive or inconclusive; also: potency is read from the fitted curve at half-maximal effect; nearly all actives have a fitted effect of over 55% in size); conditions: DAOY medulloblastoma viability, CellTiter-Glo luminescence, 48 h; series mostly up to 46 µM
# Outline: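 Eight- or eleven-point concentration series, 48 h treatment at 37 degrees C in growth media; readout CellTiter-Glo luminescence. Potency and efficacy were taken from the concentration-response curves.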
# [5] = qHTS of pediatric cancer cell lines to identify multiple opportunities for drug repurposing: Primary screen for A673 cells (AID 1347092; active = well fitted curve in the direction sought with a large enough effect; an effect the other way counts as inactive or inconclusive; also: potency is read from the fitted curve at half-maximal effect; nearly all actives have a fitted effect of over 45% in size); conditions: A673 Ewing sarcoma viability, CellTiter-Glo ATP luminescence, 48 h; series mostly up to 46 µM
# Outline: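 Cell viability of A673 measured by CellTiter-Glo ATP luminescence after 48 hours compound exposure. Dilution series spanned 0.78 nM to 46 µM (MIPE, 11-point) or 0.59 nM to 46 µM (NPC, 8-point); bortezomib 2.3 uM positive control.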
# [6] = qHTS of pediatric cancer cell lines to identify multiple opportunities for drug repurposing: Primary screen for SK-N-MC cells (AID 1347093; active = well fitted curve in the direction sought with a large enough effect; an effect the other way counts as inactive or inconclusive; also: potency is read from the fitted curve at half-maximal effect); conditions: SK-N-MC viability, CellTiter-Glo luminescence, 48 h; series mostly up to 46 µM
# Outline: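 Metabolically active cells were quantified by ATP-dependent luminescence (CellTiter-Glo, 15 min at room temperature) following 48 h treatment. Cells had been plated at 500-1,000 per well and settled for 5 h beforehand.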
# [7] = qHTS of pediatric cancer cell lines to identify multiple opportunities for drug repurposing: Primary screen for BT-37 cells (AID 1347094; active = well fitted curve in the direction sought with a large enough effect; an effect the other way counts as inactive or inconclusive; also: potency is read from the fitted curve at half-maximal effect); conditions: BT-37 viability, CellTiter-Glo luminescence, 48 h; series mostly up to 57.3 µM
# Outline: (§1)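 Phenotypic viability qHTS, 48 h compound exposure, CellTiter-Glo luminescence read-out; multi-concentration dosing so that potency and efficacy derive directly from the primary screen's curves.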
# [8] = qHTS of pediatric cancer cell lines to identify multiple opportunities for drug repurposing: Primary screen for U-2 OS cells (AID 1347096; active = well fitted curve in the direction sought with a large enough effect; an effect the other way counts as inactive or inconclusive; also: potency is read from the fitted curve at half-maximal effect; nearly all actives have a fitted effect of over 50% in size); conditions: U-2 OS viability, CellTiter-Glo luminescence, 48 h; series mostly up to 46 µM
# Outline: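 Cells (500-1,000/well) in growth media were settled 5 h at 37 degrees C, then given compounds for 48 h. Viability was read as CellTiter-Glo luminescence. Primary runs used MIPE at 11 points (0.78 nM-46 µM) and NPC at 8 points (0.59 nM-46 µM); follow-ups used 11 points.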
# [9] = qHTS of pediatric cancer cell lines to identify multiple opportunities for drug repurposing: Primary screen for Saos-2 cells (AID 1347097; active = well fitted curve in the direction sought with a large enough effect; an effect the other way counts as inactive or inconclusive; also: potency is read from the fitted curve at half-maximal effect; nearly all actives have a fitted effect of over 40% in size); conditions: Saos-2 viability, CellTiter-Glo ATP luminescence, 48 h; series mostly up to 46 µM
# Outline: as §1
# [10] = qHTS of pediatric cancer cell lines to identify multiple opportunities for drug repurposing: Primary screen for SK-N-SH cells (AID 1347098; active = well fitted curve in the direction sought with a large enough effect; an effect the other way counts as inactive or inconclusive; also: potency is read from the fitted curve at half-maximal effect; nearly all actives have a fitted effect of over 65% in size); conditions: SK-N-SH viability, CellTiter-Glo luminescence, 48 h; series mostly up to 57 µM
# Outline: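 Cells (500-1,000/well) rested 5 h, then received compounds for 48 h; metabolically active cells were measured by CellTiter-Glo luminescence. Final concentrations spanned up to 46 µM (MIPE, 11-point) or 0.59 nM-46 µM (NPC, 8-point) in primary screens, 11-point in follow-ups.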
# [11] = qHTS of pediatric cancer cell lines to identify multiple opportunities for drug repurposing: Primary screen for NB1643 cells (AID 1347099; active = well fitted curve in the direction sought with a large enough effect; an effect the other way counts as inactive or inconclusive; also: potency is read from the fitted curve at half-maximal effect; nearly all actives have a fitted effect of over 50% in size); conditions: NB1643 neuroblastoma viability, CellTiter-Glo luminescence, 48 h; series mostly up to 46 µM
# Outline: as §1
# [12] = qHTS for Inhibitors of the Functional Ribonucleoprotein Complex (vRNP) of Lassa (LASV) Arenavirus: Viability assay - alamar blue signal for LASV Primary Screen (AID 1347083; calls by dose curve; tested in HEK293 reporter line; also: nearly all actives have a fitted effect of over 80% in size; also: potency is read from the fitted curve at half-maximal effect); conditions: cell viability, alamar blue fluorescence (LASV minigenome counter-screen); series mostly up to 57.5 µM
# [13] = qHTS for Inhibitors of the Functional Ribonucleoprotein Complex (vRNP) of Lymphocytic Choriomeningitis Arenaviruses (LCMV): Viability assay - alamar blue signal for LCMV Primary Screen (AID 1347085; calls by dose curve; tested in HEK293 reporter line; also: nearly all actives have a fitted effect of over 80% in size; also: potency is read from the fitted curve at half-maximal effect); conditions: alamar blue viability counter-screen, LCMV vRNP screen cells; series mostly up to 57.5 µM
# [14] = qHTS of pediatric cancer cell lines to identify multiple opportunities for drug repurposing: Primary screen for NB-EBc1 cells (AID 1347095; active = well fitted curve in the direction sought with a large enough effect; an effect the other way counts as inactive or inconclusive; also: potency is read from the fitted curve at half-maximal effect); conditions: NB-EBc1 neuroblastoma viability, CellTiter-Glo luminescence, 48 h; series mostly up to 46 µM
# Outline: as §1
smiles,measurement,setting,value
COc1ccc(-c2nc3ccc(C4=NNC(=O)CC4C)cc3[nH]2)cc1 (stereo not drawn),Potency,[1],inactive
same,Potency,[2],inactive
Cc1ccc([N+](=O)[O-])[c]2c1[O][Hg]2,Potency,[3],264 nM (active)
same,Potency,[4],1060 nM (active)
same,Potency,[5],53.1 nM (active)
same,Potency,[6],94.4 nM (active)
same,Potency,[7],1550 nM (active)
same,Potency,[8],2660 nM (active)
same,Potency,[9],106 nM (active)
same,Potency,[10],1090 nM (active)
same,Potency,[11],596 nM (active)
COc1cccc2c1C(=O)c1c(O)c3c(c(O)c1C2=O)C[C@@](O)(C(C)=O)C[C@@H]3O[C@H]1C[C@H](N)[C@H](O)[C@H](C)O1,Potency,[12],891 nM (active)
same,Potency,[13],355 nM (active)
Cc1cc2nc3ccc(=[N+](C)C)cc-3sc2cc1N,Potency,[2],6310 nM (active)
CN1CCN(CCC(=O)N2c3ccccc3Sc3ccc(C(F)(F)F)cc32)CC1,Potency,[1],inactive
same,Potency,[2],inactive
CN(C)CC/C=C1\c2ccccc2Sc2ccc(Cl)cc21,Potency,[1],inactive
same,Potency,[13],inactive
same,Potency,[2],inactive
CCCCCCCCCCCCCCCC[n+]1ccccc1,Potency,[12],15800 nM (active)
Nc1c2ccccc2nc2ccccc12,Potency,[13],14100 nM (active)
CN(C)C(=S)SSC(=S)N(C)C,Potency,[3],4190 nM (active)
same,Potency,[4],168 nM (active)
same,Potency,[5],211 nM (active)
same,Potency,[6],188 nM (active)
same,Potency,[7],872 nM (active)
same,Potency,[14],9440 nM (active)
same,Potency,[8],266 nM (active)
same,Potency,[9],133 nM (active)
same,Potency,[10],244 nM (active)
same,Potency,[11],531 nM (active)
CC[N+](CC)(CC)CCOc1ccc(/C=C/c2ccccc2)cc1,Potency,[13],inactive
same,Potency,[2],inactive
Oc1c(Cl)cc(Cl)c(Cl)c1Cc1c(O)c(Cl)cc(Cl)c1Cl,Potency,[13],inactive
Cc1cc(C2CCCCC2)n(O)c(=O)c1,Potency,[2],inactive
O=S(=O)(O)NC1CCCCC1,Potency,[1],inactive
same,Potency,[13],inactive
same,Potency,[2],inactive
CCOC(=O)[C@H](CCc1ccccc1)N[C@@H](C)C(=O)N(CC(=O)O)C1Cc2ccccc2C1,Potency,[1],inactive
same,Potency,[13],inactive
same,Potency,[2],inactive
O[C@@H](COc1cccc2ncccc12)CN1CCN(C2c3ccccc3[C@@H]3[C@H](c4ccccc42)C3(F)F)CC1 (stereo partly drawn),Potency,[12],12200 nM (active)
Cc1ccc2nc(N)[nH]c(=O)c2c1Sc1ccncc1,Potency,[1],inactive
same,Potency,[2],inactive
COC(=O)Nc1nc2ccc(S(=O)c3ccccc3)cc2[nH]1 (stereo not drawn),Potency,[1],inactive
same,Potency,[2],inactive
CCOC(=O)N1CCC(n2c(=O)[nH]c3cc(Cl)ccc32)CC1,Potency,[12],inactive
same,Potency,[13],inactive
CN1CCCC(n2nc(Cc3ccc(Cl)cc3)c3ccccc3c2=O)CC1 (stereo not drawn),Potency,[1],inactive
same,Potency,[2],inactive
Cc1nc2ccccc2n1Cc1ccc(Cl)cc1,Potency,[13],inactive
CC[C@]12CCCN3CCc4c(n(c5ccccc45)C(=O)C1)[C@@H]32,Potency,[1],inactive
same,Potency,[2],7080 nM (active)
Cc1c(C)n(CCN(C)C)c2ccc(C(=O)OCCN(C)C)cc12,Potency,[1],inactive
same,Potency,[2],inactive
CO[C@@H]1[C@@H](OC)[C@H](C)[C@@](O)(CC(=O)O)O[C@H]1[C@H](C)[C@H]1O[C@@]2(CC[C@@](C)([C@H]3CC[C@@](C)([C@@H]4O[C@@H]([C@H]5O[C@](C)(O)[C@H](C)C[C@@H]5C)C[C@@H]4OC4C[C@H](OC)[C@@H](OC)[C@H](C)O4)O3)O2)C[C@H](O)[C@H]1C (stereo partly drawn),Potency,[13],2000 nM (active)
same,Potency,[2],562 nM (active)
O=C(O)c1ccc(OCCCOc2ccc(C(=O)O)cc2)cc1,Potency,[13],inactive
same,Potency,[2],inactive
C#C[C@]1(O)CC[C@H]2[C@@H]3CCc4cc(O)ccc4[C@H]3CC[C@@]21C,Potency,[1],inactive
same,Potency,[2],inactive
O=C1[C@H]2CCCC[C@H]2C(=O)N1CCCCN1CCN(c2nsc3ccccc23)CC1,Potency,[12],inactive
same,Potency,[13],inactive
same,Potency,[2],inactive
O=C1N(c2ccccc2)c2ccccc2C1(Cc1ccncc1)Cc1ccncc1,Potency,[1],inactive
same,Potency,[2],inactive
CCN(CC)CCOc1ccc(C(O)(Cc2ccc(Cl)cc2)c2ccc(C)cc2)cc1 (stereo not drawn),Potency,[1],inactive
same,Potency,[13],inactive
same,Potency,[2],inactive
CC(=O)SC[C@@H](Cc1ccccc1)C(=O)NCC(=O)OCc1ccccc1,Potency,[13],inactive
same,Potency,[2],inactive
O=C(OCC(O)CO)c1ccccc1Nc1ccnc2cc(Cl)ccc12 (stereo not drawn),Potency,[1],inactive
same,Potency,[2],inactive

# — PubChem BioAssay (NCATS)
